# AMA1 RON2 block = inhibitors of Plasmodium falciparum AMA1-RON2 interaction | Potency, µM (series often up to 58.2 µM), most hits filed as inhibitors | AlphaScreen AMA1-biotinylated RON2 peptide binding | AID 720542 | actives 0.2% (n = 360,000); further: nearly all actives have a fitted effect of over 45% in size
#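 AMA1 (3D7) with his tag at 25 nM final met compounds first, then biotinylated RON2 peptide at 25 nM; detection used donor plus acceptor beads, 10 µg/mL apiece, read by AlphaScreen after 30 min at room temperature.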
# Pf growth 96h = inhibits malaria parasite growth, 96 h | P. falciparum luciferase reporter growth, 96 h | AID 504834 | actives 6.9% (n = 320,000) | Potency, µM (titrated, usually from 28.7 µM), most hits filed as inhibitors
#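 Parasite growth measured via integrated firefly luciferase reporter in P. falciparum. Infected erythrocytes at 2% hematocrit, 0.05% parasitemia final were treated 96 hours at 37 C under 5% CO2, and luminescence was read.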
# VACV Venus inh = vaccinia inhibition (Venus reporter). AID 720580. Potency, µM (top dose mostly 36.5 µM), hits mostly inhibitors. actives 0.46% (n = 330,000). Vaccinia virus Venus reporter expression, fluorescence; calls by dose curve; tested in A549 cells; further: nearly all actives have a fitted effect of over 30% in size
# Vaccinia mCherry = vaccinia inhibition (mCherry reporter); Vaccinia virus mCherry reporter infection, fluorescence; Potency, µM (top dose mostly 36.5 µM), most hits filed as inhibitors; actives 0.63% (n = 310,000); AID 720579; calls by dose curve; tested in A549 cells; further: nearly all actives have a fitted effect of over 35% in size
# Pf growth 48h = inhibits P. falciparum growth in the first generation, 48 h; P. falciparum luciferase growth in erythrocytes, 48 h; Potency, µM (titrated, usually from 28.7 µM), hits mostly inhibitors; actives 5.9% (n = 310,000); AID 504832
#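 Here the parasites carry a stable luciferase gene and grow inside erythrocytes in Albumax-based RPMI medium with compound for one erythrocytic cycle. Activity is scored as loss of luminescent signal.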
# Numbers stand for hits; i = inactive; ? = inconclusive; nt = not tested or not shown; [ ] = remark or other dose. Compounds with a hit are over-represented: about 8.7% of the library has one in this group of screens. Unless noted, the call rests on the fitted dose curve; in most records, active means well fitted curve in the direction sought with a large enough effect; inconclusive means small, poorly fitted or top-dose-only effect, or another doubt; inactive means no such curve, though single readings can be large; an effect the other way counts as inactive or inconclusive.
SMILES,AMA1 RON2 block,Pf growth 96h,VACV Venus inh,Vaccinia mCherry,Pf growth 48h
CC(C(=O)N1CCN(Cc2ccccc2)CC1)c1ccc([N+](=O)[O-])cc1 (stereo unspecified),i,i,nt,nt,i
CN(C)c1nc(-c2ccccc2)[n+](C)s1,i,i,i,nt,12µM
CCOC(=O)CSc1nc2ccc(NC(=O)c3ccccc3F)cc2s1,nt,nt,i,i,nt
O=C(NC1CCCCC1)C(c1ccc(F)cc1)N(Cc1ccco1)C(=O)c1ccccn1 (stereo unspecified),i,i,i,i,?
COc1ccccc1NC(=O)N1CCOc2ccccc21,nt,nt,i,i,nt
C/C=C/c1ccc(OCC(O)CNCCc2ccc(OC)cc2)c(OC)c1 (stereo unspecified),i,?,nt,nt,?
Cc1cccc(N2CCN(C(=O)Cn3c(C)c4cnn(-c5ccccc5)c(=O)c4c3C)CC2)c1C,nt,nt,i,?,nt
COC(=O)c1c(NC(=O)c2ccc(S(=O)(=O)N3CCOCC3)cc2)sc2c1CCN(C)C2,i,?,?,i,13µM
Cc1[nH]c2ccccc2c1C1(O)C(=O)N(Cc2ccc3c(c2)OCO3)c2ccccc21 (stereo unspecified),?,13µM,i,i,i
CCc1nnc(NC(=O)c2ccc(S(=O)(=O)N3CCCCCC3)cc2)s1,i,nt,i,i,i
COc1ccc(Cl)cc1NC(=O)c1cnc2n(c1=O)CCS2,i,i,?,2.2µM,i
COc1ccccc1CN1CCC2(CC1)c1ccccc1[C@@H](NC(=O)c1ccco1)[C@@H]2OC,nt,nt,i,i,nt
CCCCCCCCCCCCCCCC[n+]1ccc(/C=C/c2c[nH]c3ccccc23)cc1,nt,nt,i,?,nt
COC(=O)C1=C(c2ccc(Cl)c(C(F)(F)F)c2)C[C@@H]2CC[C@H]1N2C(=O)NCCOc1ccccc1Cl,i,6.57µM,?,i,9.28µM
O=C(NC1CCCCC1)C(c1ccc2ncccc2c1)N(Cc1ccc2c(c1)OCO2)C(=O)c1ccc2c(c1)OCCO2 (stereo unspecified),i,?,i,i,7.4µM
O=C(NCCc1nnc2n1CCN(Cc1ccc3c(c1)CCO3)CC2)c1ccco1,nt,nt,i,i,nt
COc1ccc(S(=O)(=O)N(CCc2ccccc2)CC(=O)Nc2cc(C)cc(C)c2)cc1OC,nt,nt,i,?,nt
O=C(NCCc1ccc(Cl)cc1)c1ccc(CSCc2ccc(Cl)cc2)o1,nt,nt,i,i,nt
NC(=O)C1CCN(c2nc(-c3cccc(Br)c3)cs2)CC1,nt,i,nt,nt,?
COC(=O)CSC1=C(C#N)C(c2ccccc2)CC(=O)N1 (stereo unspecified),i,9.3µM,?,i,i
O=C1C2CC=CCC2C(=O)N1c1ccc(OCC(O)Cn2nnc3ccccc32)cc1 (stereo unspecified),i,14.7µM,nt,nt,nt
COc1ccccc1OCCCn1cc(C(=O)C2CC2)c2ccccc21,i,?,i,i,12µM
CCN1CCCC1CNC(=O)C(=O)NC(C)c1ccccc1 (stereo unspecified),i,12µM,i,i,i
CC(C)CC(NC(=O)COc1ccccc1)C(=O)O (stereo unspecified),i,12µM,i,i,i
COc1ccc(-c2noc(-c3ccccc3C(=O)Nc3cccnc3)n2)cc1OC,i,nt,i,i,10µM
SMILES,AMA1 RON2 block,Pf growth 96h,VACV Venus inh,Vaccinia mCherry,Pf growth 48h
COc1ccc(OC)c(NC(=O)COc2ccc3c(c2)CCC3)c1,i,?,nt,nt,13µM
COC(=O)c1ccc(OCC(O)Cn2nnc3ccccc32)cc1 (stereo unspecified),i,?,i,i,i
Cc1ccc(S(=O)(=O)N(CC(=O)N2CCN(c3ccccc3F)CC2)C2CCCCC2)cc1,i,10µM,nt,nt,nt
CCCN(CCC)C(=O)Cn1c(=O)n(-c2ccc(C)cc2)c(=O)c2ccc(C(=O)NCc3ccccc3Cl)cc21,nt,nt,i,i,nt
OC(c1ccc(Cl)cc1Cl)C(Cc1cccnc1)n1cncn1 (stereo unspecified),i,13µM,nt,nt,?
Cn1cc(CN(Cc2ccccc2)C[C@@H]2CCC(=O)N2)c(-c2ccccc2F)n1,i,?,i,i,i
CCOc1ccc(-c2nc3c(c(SCC(=O)N4CCCCC4)n2)Cc2cc(C)ccc2O3)cc1,nt,nt,i,i,nt
COc1ccc(-n2c(COc3cccc4ccccc34)nnc2SCC#N)cc1,i,i,i,i,13.1µM
Cc1cc(N/N=C/c2ccc(O)cc2O)c2ccccc2n1,i,i,nt,nt,?
Cc1nc2nc(SCC(=O)NC3CCC(C)CC3)nn2c(C)c1Cc1ccccc1 (stereo unspecified),nt,nt,i,i,nt
N=c1c2c(-c3ccccc3)c(-c3ccccc3)n(Cc3ccccc3)c2ncn1CCO,i,?,?,?,4.1µM
CCc1nnc(NC(=O)Cc2ccc(S(=O)(=O)N3CCCCC3)cc2)s1,i,12µM,nt,nt,12µM
COc1ccc(-c2cc(C(F)(F)F)nc(SCC(=O)NCc3ccc(Cl)cc3)n2)cc1,nt,nt,?,i,nt
O=c1[nH]c(-c2ccncc2)nc2ccccc12,i,7.4µM,i,i,i
Cc1cc(C)n(-c2ccnc3cc(Cl)ccc23)n1,i,i,i,i,i
CCOc1cc2c(cc1OCC)-n1cccc1C(c1ccccc1F)NC2 (stereo unspecified),?,?,i,i,8.3µM
CCc1nnc(NC(=O)CSc2nccn2Cc2ccc(Cl)cc2)s1,nt,nt,i,i,nt
CCn1c(SCC(=O)N2CCCCC2)nnc1-c1ccc(S(=O)(=O)N2CCN(C)CC2)cc1,i,i,nt,nt,i
N#Cc1ccccc1S(=O)(=O)N1CCN(CC(=O)NCC2(N3CCOCC3)CCCCC2)CC1,i,10µM,nt,nt,?
COC(=O)c1ccc(CSc2ncnc3c2nnn3-c2ccc(OC)cc2)o1,i,9.3µM,i,i,i
CCOC(=O)c1sc(NC(=O)CNCc2ccccn2)c(C(=O)OCC)c1C,i,0.41µM,i,?,1µM
O=C(CC12CC3CC(C1)CC(CC(=O)NC1=NCCS1)(C3)C2)NC1=NCCS1,i,nt,i,i,9.3µM
COC(=O)c1ccccc1NC(=O)C1CC(c2ccc(F)cc2)=NO1 (stereo unspecified),i,10µM,nt,nt,i
COc1cc(O)c(C(CC(=O)N2CCOCC2)c2ccc3c(c2)OCO3)c(OC)c1 (stereo unspecified),i,i,i,i,?
Cc1ccccc1/C=N/Nc1ccnc2cc(Cl)ccc12,i,0.828µM,?,?,0.828µM
CN(c1ccc(OCC(=O)N2CCCC2)cc1)S(=O)(=O)c1ccc(Cl)cc1,i,?,nt,nt,10µM
CCOC(=O)c1cc2occc2n1Cc1c(F)cccc1Cl,?,nt,i,i,i
Cn1c(SCC(=O)N2CCCC2)nnc1-c1ccc(S(=O)(=O)N2CCCC2)cc1,i,i,i,i,i
